For 107 sequences, z-score results are on record in PubChem BioAssay AID1508600 (Functional Genomics Laboratory (NCATS/FGL), 2020).

The campaign covered roughly 53,000 sequences. About 3,700 (7%) were called active. This is one part of a sample in which actives are shown more often than they occur. Unmarked numbers belong to inactive results.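 Rule for the calls: active = gene knockdowns whose robust z-score for IL-1 alpha signal is at least 2 or at most -2, so actives lie on both sides; inactive = the rest.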

A short description of this assay: Components of the Cytosolic LPS Sensing Pathway: Gene Identification via Genome-wide siRNA Screen.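 Note: robust z of the log signal after scaling to non-targeting control siRNA wells of the plate.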 To be noted: RAW264.7 macrophages, IL-1a HTRF, actives lie on both sides, screened at 100 nM (by protocol), cells primed 5 h with Pam3CSK4 first. The method, boiled down:
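Three distinct siRNAs per gene were tested singly at 100 nM in RAW264.7 macrophages. Following Pam3CSK4 priming and 24 hour LipidA transfection, IL-1a secretion was read by HTRF.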
(In general: In TR-FRET formats the signal depends on donor and acceptor labels being close together.)
Take CCGAGGAGAACACUUGUAGTT against Opn4: the z-score was -2.54 (active).

Turning to GGAUGACUCUAUCUUUCUATT against Igfbp4, the z-score is 0.892.

Take GGAAGUUCGAUGUUCCUAGTT against Cep85: the z-score is 0.779.

Regarding GGUCUUCAUCUGUCCAACUTT against Tmlhe, the z-score is -2.09 (active).

Turning to GGGAAUAUCACAGGUGCCATT against Axl, the z-score was -0.737.

Regarding CCGAAGCCUUGAAAGCAGUTT against Shq1, the z-score is 0.302.

As for GGAAUUAAAAGAGCUGGGCTT against Selenon, the z-score is 0.697.

For the sequence GCAAGAUUUAUCCCAGUCGTT against Rnf2, the z-score is -1.83.

As to GGCCUGAAGGGAAAGAUUUTT against Rbbp4, the z-score was -0.721.

Turning to GCUAGGACUACAGCUGGGATT against Snrnp48, the z-score is -2.56 (active).

With GGGAGAUGCAACAACAAGATT against Epx, the z-score is -0.847.

GCACUAUCCACAUGCACAUTT against Olfr1281: the z-score is 0.469.

As for GGCUACAGAAGCUACUAAATT against Akr1c6, the z-score is 1.23.

With GCCUGAAAUCAACUCCACCTT against F2, the z-score is 2.21 (active).

On to GAAAGAAACGGCAGAUUGCTT against Vmn2r122, for which the z-score was 0.133.

Take “CGAGAGAAGCCCAUCAUCATT against Nrg4”: the z-score is 1.

Take GCAAGUACGCUGCUCUGUCTT against Eif4b: the z-score is 0.397.

With GGUGAUGCCUGUGAAGACATT against Il3ra, the z-score was 2.04 (active).

As to GCUCCUUUGGUUCAACAUCTT against Olfr635, the z-score is -1.78.

As to GGAUUCAGAAAUCUGGAAATT against Nmnat3, the z-score was -0.199.

Turning to GGCUCAUAUUUCCAUCAGATT against Tchhl1, the z-score is -1.13.

As for GCUGUAAGGAGGAACUUCUTT against Btg1, the z-score was -1.03.

GGCUCUGGCUAAGUACUUGTT against Cenpb: the z-score is -0.943.

As for GCGCAUUGUGUUCUGGUCUTT against Zswim4, the z-score was -1.55.

Regarding GGCAAUAAUCUUAGAGGUUTT against 9530068E07Rik, the z-score was 0.499.

Consider GGAGAUCGAUGGAGACUUCTT against Sftpa1, for which the z-score is -0.773.

GCGCGAUUCAGAGGUUUCATT against Raver2: the z-score was 0.238.

As for CCCUCUGUGGUUAAAGACUTT against Tctex1d2, the z-score was -2.88 (active).

As to GGAACUGUGUGUCUUCUCCTT against Kcns3, the z-score was -1.78.

For the sequence GCCUUAACUAUAGUCCAGATT against Scn7a, the z-score is -0.928.

For the sequence GGAGACCCACUACAUGACUTT against H2-M2, the z-score was -0.982.

As for CCUUCUACUGGCAACCUAUTT against Zfp110, the z-score is 0.25.

Consider GCUGUCUCAAUCACCCUAATT against Olfr1427, for which the z-score is -1.23.

GGAACAUGGCACUUUCGUGTT against Pcdh10: the z-score is 0.905.

GGAGUGUUUUGCAGUUUUATT against Dcstamp: the z-score is 4.39 (active).

In the case of GGGACAUCAGAUUAUUCAUTT against Zfp87, the z-score was 1.43.

With GGCUCCUGUGCAUAUCUAATT against Olfr116, the z-score was -0.449.

As to GGAGGAUCCUGCUAUUCCATT against 4930583K01Rik, the z-score was -2.24 (active).

GCAAGUCCAUUCUUUUUCATT against Tmprss11g: the z-score is -0.643.

For GGAAGUACAGAAUUUUGAATT against Sft2d2, the z-score is 1.46.

For the sequence GGAGACAGAGAAGAUUUGUTT against Mia2, the z-score was -0.21.

Consider CGUGUGGUGUUGGUAUCAGTT against Spaca1, for which the z-score is 0.853.

Take GGAACCAACCAGGAGAAAUTT against Ms4a4d: the z-score was -2.58 (active).

With GACAAAACUCAUUGUUCUUTT against Taf11, the z-score was 1.16.

Regarding GCAGAAGUCGAGCUAUGUUTT against Zfp365, the z-score was -1.21.

“GGACAACACUGUCAAUCAUTT against Olfr922”: the z-score was -2.39 (active).

For GAACGUGCAGCUGACAGAGTT against Ppp1ca, the z-score is -1.03.

Turning to GCCCAAUAAAAUUGAAGGGTT against Pmis2, the z-score is -0.163.

As to GGGUGAAAGAAAGAAAGAATT against Plp1, the z-score is -0.883.

For the sequence GGAGAUGGAUAAUUACGAGTT against Ift27, the z-score is 0.344.

As to GCAGAUGACUAUCGGAAGUTT against Usp53, the z-score was 2.19 (active).

With GGACUUCACAUUCUUGAGATT against A130010J15Rik, the z-score is -0.232.

Turning to GGAAAAUAGGGCGACAAAUTT against Tdrd7, the z-score was 0.673.

For CGUGGACUCUAUAAUCAACTT against Map7d1, the z-score was 2.47 (active).

On to GGAUACUGCCAUUCAUAGGTT against Cstdc2, for which the z-score was -0.182.

For the sequence GGCAAGGAUUUUUCUACCUTT against Tslp, the z-score was -0.555.

Turning to GGCUCCAAUAAAGUGCCUUTT against Elf3, the z-score was 1.46.

Regarding GGAGAAGGAUAGAGAUGGUTT against Phf5a, the z-score is -1.84.

Regarding GGAUUGCAUUAGGAAAGAATT against Fancl, the z-score is 0.0536.

Consider “GGUGUAAUUGGGAAAAUUCTT against Inpp5f”, for which the z-score was -1.17.

GGACAUUGUCUACAAGUUGTT against Pcgf2: the z-score was 1.12.

GGCUGUGAAUCUGAAGAGCTT against Chrna6: the z-score was 0.241.

In the case of GGAGAUUAGUUACUUCCAGTT against Slc1a7, the z-score was 3.5 (active).

Regarding GGCAGAAAGAUUAUGAGUUTT against Gpr171, the z-score is 2.35 (active).

Regarding GGCCAAUAAAGAAACAAACTT against Cst9, the z-score was 1.08.

Turning to GGUGGCUAUAACAGAGCCUTT against Rdh18-ps, the z-score is 0.173.

In the case of CCGUAAGCUGUCUCUUUGUTT against Pla2g4c, the z-score is -1.97.

CGGGACUAUUAUUACUCCATT against Ap2m1: the z-score was -1.22.

For UAUCACAGACAUGAAAGAATT against Lst1, the z-score is 0.105.

Regarding GGCUUUUGGAGAAAAAGGATT against Nus1, the z-score is 1.92.

Regarding GGUUGCUGGAUGUCAUCUCTT against Hpn, the z-score was -2.05 (active).

Consider GGGACUCGGGCAGUAUUCATT against Tgm5, for which the z-score was -0.185.

With GCAACCUGCAGGCAGUAACTT against Nolc1, the z-score was 0.207.

As to GGUAAGAAAACUGACCUUATT against Abra, the z-score was -0.787.

Regarding UGAAGGCAAAUCACUCUUUTT against Olfr181, the z-score is -0.042.

Regarding GCUGUGAUCAGGACGAGAATT against Stx2, the z-score was 0.187.

For the sequence GGACGACAGUGCAAAGCAUTT against Usb1, the z-score was -2.33 (active).

In the case of GGAUGUUGAACAAAAGAAGTT against Abce1, the z-score was -0.863.

Consider GCUCCUACGUGUCAGCCUUTT against Skor1, for which the z-score was -0.815.

Regarding GGACCAGAGGAGAUUUCAATT against Ern2, the z-score was 1.56.

In the case of GGAGCAGAUACAGAAGAUCTT against Pfdn2, the z-score is -1.21.

For GGCGAGAAGGAAAUGUACATT against Arpc3, the z-score is 2.62 (active).

Regarding CCGACAGACUCACAUACUGTT against Trex1, the z-score was -0.942.

With GGAGUACUUUGGAAUAGCATT against Frmd4a, the z-score was -0.467.

In the case of GGUUUUCUAUGGAAGAGAUTT against Igdcc4, the z-score is 0.835.

For the sequence GCGCAAUAUAGAGUCAUCATT against Rnls, the z-score was -2.83 (active).

On to GGAAUUCCUCUGUAUGAAATT against Pgr, for which the z-score is -0.824.

As to GGAGCUGUUUUCUGUGAAGTT against Mrps2, the z-score is 0.0283.

Consider CGAUUUGCAGCCCUCAUGATT against Inka1, for which the z-score was -2.27 (active).

For the sequence GCGAUCCUCUCUACUUAACTT against Eno4, the z-score is -1.49.

In the case of CGAUUGACUUAAGAUUCAGTT against Hlf, the z-score is -0.612.

GGAAAGAUUUAUUUUGACGTT against Vnn3: the z-score was 0.286.

Take GGCCGUUAUUAAAUUCAUATT against Twsg1: the z-score was -0.609.

Consider GCAUGGAGAUUCUGUGCGGTT against Trim45, for which the z-score was -1.13.

Take GCUAGCUGUUGUAAAAGAATT against Gm4841: the z-score is -0.507.

As to GGAAGAAGCAGAAGAACAUTT against Rpl12, the z-score was 2.55 (active).

On to GGUGCCCAUAAUAGCCAUCTT against Polr2c, for which the z-score was -1.02.

On to GGAGAUGGACUCACUGAUGTT against Zscan20, for which the z-score is -1.32.

Regarding GCGAACAACCACGUUUUUCTT against Ddx18, the z-score was 0.388.

Consider GGUAACAUGGCAGAUUUUATT against Aif1l, for which the z-score is 0.618.

For GCAAGACACUUGAUAACUCTT against Znrd1as, the z-score is 2.34 (active).

Consider GGCCAGGAGAUUCCUAUGATT against Shisa4, for which the z-score was -0.304.

As for GCACAAAUCUGGUAAGUCATT against Gtf2h1, the z-score was 0.474.

Turning to “GGACAGUUCGUGUUUGGUUTT against Wdfy2”, the z-score was 0.0956.

Regarding GCCAAUAGUAACCAGCCAGTT against Prkab1, the z-score was -2.07 (active).

On to GGAGUCCUGAAGAAUAAAGTT against Tff3, for which the z-score is -0.0657.

For the sequence CGAUAUUUAUCAUGAGUGCTT against Nlrp9c, the z-score was -1.9.
